The results in this text go back to PubChem BioAssay (NCATS).

The source made the active and inactive calls. Rule as the data show it: active = potency below about 10 µM; inactive = the rest. Some results are limits rather than exact numbers.
Potency is read from the fitted curve at half-maximal effect.

Sequence of Lysosomal acid glucosylceramidase (Homo sapiens) (P04062 whole entry, looked up): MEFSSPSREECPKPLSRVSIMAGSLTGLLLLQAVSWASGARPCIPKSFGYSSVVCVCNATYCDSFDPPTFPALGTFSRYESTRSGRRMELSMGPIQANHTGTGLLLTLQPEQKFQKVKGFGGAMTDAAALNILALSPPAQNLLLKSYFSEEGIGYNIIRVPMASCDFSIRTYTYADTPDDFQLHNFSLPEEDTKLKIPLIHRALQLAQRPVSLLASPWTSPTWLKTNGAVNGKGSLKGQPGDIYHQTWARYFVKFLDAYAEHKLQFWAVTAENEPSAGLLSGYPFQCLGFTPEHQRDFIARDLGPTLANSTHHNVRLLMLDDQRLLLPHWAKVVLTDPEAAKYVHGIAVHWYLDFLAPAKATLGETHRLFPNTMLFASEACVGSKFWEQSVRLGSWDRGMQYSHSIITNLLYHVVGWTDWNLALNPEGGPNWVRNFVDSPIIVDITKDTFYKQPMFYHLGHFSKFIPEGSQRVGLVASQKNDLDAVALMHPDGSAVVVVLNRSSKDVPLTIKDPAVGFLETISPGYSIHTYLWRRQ

This assay concerns the target Lysosomal acid glucosylceramidase (Homo sapiens) (UniProt P04062). Description: Glucocerebrosidase-p2 (AID 348). To be noted: purified GBA, blue fluorogenic substrate, 40 min. In a few lines: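 Normal human glucocerebrosidase (0.2 nM) with blue fluorogenic substrate (80 uM final) in citrate/phosphate pH 5.9 with 10mM sodium taurocholate, 0.01% tween-20; 40 min RT, NaOH/glycine stop; fluorescence Ex 365/Em 440; AC50 from a titration from 0.6 nM upwards.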
Turning to `C[C@H](Br)C(=O)c1ccc2cc(Br)c3ccccc3c2c1`, the Potency is > 11.4 µM (inactive).

As for `COc1ccc(C(=O)N2CCC3(CCCN(C(=O)Nc4cccc(F)c4)C3)CC2)cc1`, the Potency was > 11.4 µM (inactive).

For the molecule `Cc1cc(C)c2c(SCc3ccc(Cl)cc3Cl)nc(N)nc2n1`, the Potency was > 11.4 µM (inactive).

With `CC(=O)Nc1nc(NC(C)=O)c2[nH]c(CO)nc2n1`, the Potency is > 11.4 µM (inactive).

For the molecule `Clc1ccc(CN2CCCN(Cc3ccc(Cl)cc3)C2c2cc3ccccc3c3ccccc23)cc1`, the Potency was > 11.4 µM (inactive).

As to `COc1cc(-c2[o+]c3cc(O)cc(O)c3cc2O)cc(O)c1O`, the Potency was > 11.4 µM (inactive).

Regarding `O=C(O)[C@@H](O)[C@@H](O)[C@H](O)[C@H](O)CO`, the Potency is > 11.4 µM (inactive).

Consider `Nc1nc2c(ncn2[C@@H]2C=C[C@@H](CO)C2)c(=O)[nH]1`, for which the Potency was > 11.4 µM (inactive).

In the case of `Cn1c(=S)c2[nH]c(SCCN3CCCC3)nc2n(C)c1=O`, the Potency was > 11.4 µM (inactive).

`C/C(CC/C(C)=N/O)=N/O`: the Potency is > 11.4 µM (inactive).

Regarding `Oc1ccc(Cn2c(-c3ccc(O)cc3)nc3ccccc32)cc1`, the Potency was > 11.4 µM (inactive).

On to `NCCNCC1CCNCC1`, for which the Potency was > 11.4 µM (inactive).

With `CO[C@@H]1/C=C\O[C@]2(C)Oc3c(C)c(O)c4c(O)c(cc(O)c4c3C2=O)NC(=O)/C(C)=C\C=C/[C@H](C)[C@@H](O)[C@H](C)[C@H](O)[C@H](C)[C@H](OC(C)=O)[C@@H]1C`, the Potency was > 11.4 µM (inactive).

For `O=S(=O)(O)c1cc(N=Nc2cccc3ccccc23)c(O)c2ncccc12`, the Potency is > 11.4 µM (inactive).
